# The full list was thinned out, with hits kept by preference.
# Tgondii IFNg – blocks Toxoplasma gondii growth in the presence of IFN-gamma. Toxoplasma gondii growth in IFN-gamma-treated host cells; active compounds read low. activity change, negative = inhibition, % (concentration not given with the values). 3.8% of 69,000 active. AID 1259416; in the data active = activity change below about -70%, passing the limit was not always enough;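 also: host cells are HeLa cells infected with Toxoplasma gondii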
# The depositor's hits bear a star; ! = not active in a repeat.
SMILES,Tgondii IFNg
Cc1ccc(CNC(=O)CSc2nnc(C)s2)cc1,-4
CCn1c(C2CCN(C(=O)c3ccc(-n4ccnc4)cc3)CC2)nn(C)c1=O,0
Cc1cnn(Cc2nc(-c3ccc(NC(=O)c4ccc(F)cc4F)cc3)oc2C)c1,-4
O=C(C1CCOCC1)N1CCCC2(CC(Nc3ncccn3)CO2)C1 (configuration not stated),-2
CNC(=S)Sc1ccc(F)cc1F,38
CN1C(=O)CCC12CCC(NC(=O)c1ccc[nH]1)CC2 (configuration not stated),-42
CC(=O)Nc1ccc(S(=O)(=O)Nc2cncc(C(=O)NCc3ccc(C)cc3)c2)cc1,23
Cc1ccc2c(c1C)-n1cccc1C1(CCN(C(=O)CCC3CCCC3)CC1)N2,33
Cn1cc(CN2CCc3ncnc(-c4cccc(F)c4)c3CC2)cn1,-6
CCN1C(=O)N(Cc2cccc(OC)c2)C(=O)C12CCN(Cc1ccc(N3CCCC3)cc1)CC2,-14
CCN1CCN(CC2(O)CCCN(CCCc3ccccc3)C2=O)CC1 (configuration not stated),0
COc1cccc(CNC(=O)c2nc3c(o2)CN(C(=O)c2cccc(F)c2)C3)c1,57
O=C(c1ccccc1)N1CCc2c([nH]c3ccccc23)C1c1ccc(F)cc1 (configuration not stated),-85*
CC(Nc1ccc(-c2nccn2C)nn1)c1ccccc1 (configuration not stated),205
Cc1ccc(C(=O)c2cc(O)c(O)c([N+](=O)[O-])c2)cc1,-80*!
COc1cccc(-n2c(=O)c(C(=O)NC3CCCCC3)c(O)c3cccnc32)c1,-63
CO[C@@H]1CC[C@@H]2[C@H]1OCCN2C(=O)N(C)C,51
Cc1nc(C)c(C(=O)N2CC(C(=O)N3CCCCCC3)C2)o1,-5
Cc1nc2ccc(C(=O)N3CCC(CO)(CCCc4ccccc4)CC3)cc2[nH]1,11
COc1cccc(S(=O)(=O)N2CCC3(CC2)NCCNC3=O)c1,15
O=S(=O)(Cc1ccc(Cl)cc1)CC(O)COc1ccc(F)cc1 (configuration not stated),19
CN(C)C(=O)COCC1CC2(CCN(Cc3cnn(C)c3)CC2)CO1 (configuration not stated),-32
Cc1ccc(-c2nc(Cn3nnc(-c4nc(-c5ccc(C)c(C)c5)no4)c3C)c(C)o2)cc1,13
Cc1oc2c(c1C(=O)Nc1cccc(OCCN3CCOCC3)c1)CCCC2,40
CCOC(=O)c1cc(-c2ccccc2)sc1NC(=O)c1ccc(Cl)cc1,17
SMILES,Tgondii IFNg
O=C(Nc1cccc(Cl)c1)N[C@H]1CC[C@@H](CCn2cc(Cc3ccccc3)nn2)O[C@@H]1CO,-41
COc1ccc(NC(=O)CN2C(=O)CCc3cc(S(=O)(=O)N4CCCCC4)ccc32)cc1OC,8
O=C(CNC(=O)c1ccc(Cl)cc1)NO,17
NCC(=O)Nc1ccc(-c2cccc(C(F)(F)F)c2)cc1F,-57
COc1ccc(-c2nc3c(s2)CN(S(=O)(=O)c2ccc(OC)cc2)CC3)cc1,-4
COc1cccc(F)c1-c1ccc2ncnc(NCCO)c2c1,-49
CC(=O)N1CC(=O)N(c2cccnc2)CC12CCN(c1ncccn1)C2 (configuration not stated),10
Cc1cc(C(=O)NCC2(O)CCCNCC2)sc1-c1ccccc1 (configuration not stated),-1
Cc1ccccc1NC(=O)N1C[C@@H](O)[C@H](NCCN2CCNC2=O)C1,13
COc1ccccc1-c1nc(Cn2ccn3nc(-c4ccc5c(c4)OCO5)cc3c2=O)c(C)o1,-42
CCN(Cc1ccncc1)C(=O)CCNC(=O)c1ccc(F)cc1,75
Cc1cc2ccccc2n1CCC(=O)NC1CCN(Cc2ccccn2)CC1,-35
CCOc1ccc(C(=O)Nc2ccc(-c3nc(Cn4cc(C)cn4)c(C)o3)cc2)cc1,-91*
CN1CCC(N(C)C(=O)c2cc3cccnc3n(Cc3ccc(F)cc3)c2=O)CC1,60
Cc1ccc(N2CC3(CCN(Cc4nccn4C)C3)CC2=O)cc1C (configuration not stated),3
CC(C)(C)CC(C)(C)NC(=O)C(Sc1ccccc1N)c1ccccc1 (configuration not stated),-88*
O=c1[nH]c2cc3c(cc2cc1CN(CCO)Cc1nnnn1Cc1ccccc1)OCCO3,-82*
O=C(NC1CC1)N1CCC2(CC(Nc3ccccn3)CO2)C1 (configuration not stated),-19
COc1cccc(-c2ccc(O)cc2)n1,28
CC(C)c1ccc(C(=O)Nc2cccc(NC(=O)CN3CCOCC3)c2)c(=O)[nH]1,-10
Cc1ccc(NC(=O)Nc2ccc3c(c2)C(=O)N(C)[C@@H]2CC[C@@H](CC(=O)NCC(F)(F)F)O[C@H]2CO3)cc1,12
O=C(Nc1cccc(F)c1)c1c(O)c2cccnc2n(-c2cccc(F)c2)c1=O,42
COc1ccc(-c2noc(COc3cccnc3C)n2)c(OC)c1OC,-26
Cc1ccc(CNC(=O)Cn2ncc3c(N4CCCCCC4)ncnc32)cc1,-44
CC(C)[C@H]1COCc2cn(nn2)CCCCC(=O)N1,-16
SMILES,Tgondii IFNg
CCN(CC)C(=O)c1cc(=O)n(CC(=O)Nc2ccc(F)c(Cl)c2)c2ccccc12,-4
Cc1ccc(NC(=O)N2CCc3nc(-c4ccccc4)sc3C2)cc1C,101
CC(C)=CCc1c2c(c3occ(-c4ccc(O)c(O)c4)c(=O)c3c1O)C=CC(C)(C)O2,-25
Cc1nsc(NC(=O)NC2CCN(Cc3ccccc3Cl)CC2)n1,-6
CO[C@@H]1CN(C)C(=O)c2cc(NC(=O)C3CCCCC3)ccc2OC[C@H](C)N(Cc2cccnc2)C[C@H]1C,27
COc1cc(NC(=O)Nc2ccc(-c3nc(-c4ccccc4)co3)cc2)cc(OC)c1OC,-88*
OCCCCn1cnc(-c2ccccc2)c1-c1ccc2cccc(Cl)c2n1,-88*
CCCCOc1ccc(C(=O)NCCc2sc(-c3cccc(F)c3)nc2C)cc1,-94*
CCOC(=O)C1=C(N)Oc2ccc(Br)cc2[C@H]1[C@H](C#N)C(=O)OCC,-75*
Cc1ccccc1-c1ncc(CN2CCCC2Cn2cccn2)s1 (configuration not stated),16
COc1ccc(S(=O)(=O)N2CCN(C(=O)c3cn4cccc(C)c4n3)CC2)cc1,4
Cc1nn(C)cc1NC(=O)C[C@@H]1CC[C@@H]2[C@@H](COc3ccc(NC(=O)C4CCOCC4)cc3C(=O)N2C)O1,0
COCc1nnc(NC(=O)CC(C)n2nnc3ccccc32)s1 (configuration not stated),12
COc1cccc(-c2ccc3c(c2)O[C@@H](CN(C)Cc2cccnc2)[C@H](C)CN([C@@H](C)CO)S3(=O)=O)c1,-95*
CCN1C(=O)N(CC(=O)N(C(C)C)C(C)C)c2cccnc2N1CC,206
Nc1cccc2nc3ccccc3cc12,-99*
O=C(OCC(O)CNC12CC3CC(CC(C3)C1)C2)C12CC3CC(CC(C3)C1)C2 (configuration not stated),-89*
Cc1cccc(-c2noc(Cn3cnc4sc5c(c4c3=O)CCNC5)n2)c1,-34
O=C(Cn1ncc2c(N3CCCCC3)ncnc21)Nc1ccc(Br)cc1F,159
COc1ccc(S(=O)(=O)N2CCC3(CC2)Nc2ccccc2-n2cccc23)cc1Cl,22
CCc1nc(Nc2ccc3c(c2)OCO3)c2nnn(Cc3ccccc3Cl)c2n1,-99*
COC(=O)c1cc(S(N)(=O)=O)c(C)o1,6
COc1cccc(CC2CC(c3ccccc3)=NO2)c1OCc1c(Cl)cccc1Cl (configuration not stated),-96*
C[C@H](O[C@H]1OCCN(Cc2n[nH]c(=O)[nH]2)[C@H]1c1ccc(F)cc1)c1cc(C(F)(F)F)cc(C(F)(F)F)c1,-72*
COc1ccc(C=C2CCC(=O)CC2)cc1,81
Cc1c(Cl)cccc1NC(=O)C(=O)NCCc1csc(-c2ccc(F)cc2)n1,-51

# Source: PubChem BioAssay
